Bioassay records from PubChem.
KDM5B inhibitor: Primary screen for KDM5B Histone Demethylases FDH-coupled qHTS | KDM5B demethylase, FDH-coupled NADH fluorescence (FDH is formaldehyde dehydrogenase) | 220,000 tested, 2.6% active | AID 1347165, 2019 | Potency, µM (titrated, usually from 57.7 µM), actives largely listed as inhibitors | Lysine-specific demethylase 5B (Homo sapiens), Q9UGL1; active means well fitted inhibition curve with a large enough effect; further: nearly all actives have a fitted effect of over 70% in size
Target sequence (Q9UGL1 whole entry, looked up): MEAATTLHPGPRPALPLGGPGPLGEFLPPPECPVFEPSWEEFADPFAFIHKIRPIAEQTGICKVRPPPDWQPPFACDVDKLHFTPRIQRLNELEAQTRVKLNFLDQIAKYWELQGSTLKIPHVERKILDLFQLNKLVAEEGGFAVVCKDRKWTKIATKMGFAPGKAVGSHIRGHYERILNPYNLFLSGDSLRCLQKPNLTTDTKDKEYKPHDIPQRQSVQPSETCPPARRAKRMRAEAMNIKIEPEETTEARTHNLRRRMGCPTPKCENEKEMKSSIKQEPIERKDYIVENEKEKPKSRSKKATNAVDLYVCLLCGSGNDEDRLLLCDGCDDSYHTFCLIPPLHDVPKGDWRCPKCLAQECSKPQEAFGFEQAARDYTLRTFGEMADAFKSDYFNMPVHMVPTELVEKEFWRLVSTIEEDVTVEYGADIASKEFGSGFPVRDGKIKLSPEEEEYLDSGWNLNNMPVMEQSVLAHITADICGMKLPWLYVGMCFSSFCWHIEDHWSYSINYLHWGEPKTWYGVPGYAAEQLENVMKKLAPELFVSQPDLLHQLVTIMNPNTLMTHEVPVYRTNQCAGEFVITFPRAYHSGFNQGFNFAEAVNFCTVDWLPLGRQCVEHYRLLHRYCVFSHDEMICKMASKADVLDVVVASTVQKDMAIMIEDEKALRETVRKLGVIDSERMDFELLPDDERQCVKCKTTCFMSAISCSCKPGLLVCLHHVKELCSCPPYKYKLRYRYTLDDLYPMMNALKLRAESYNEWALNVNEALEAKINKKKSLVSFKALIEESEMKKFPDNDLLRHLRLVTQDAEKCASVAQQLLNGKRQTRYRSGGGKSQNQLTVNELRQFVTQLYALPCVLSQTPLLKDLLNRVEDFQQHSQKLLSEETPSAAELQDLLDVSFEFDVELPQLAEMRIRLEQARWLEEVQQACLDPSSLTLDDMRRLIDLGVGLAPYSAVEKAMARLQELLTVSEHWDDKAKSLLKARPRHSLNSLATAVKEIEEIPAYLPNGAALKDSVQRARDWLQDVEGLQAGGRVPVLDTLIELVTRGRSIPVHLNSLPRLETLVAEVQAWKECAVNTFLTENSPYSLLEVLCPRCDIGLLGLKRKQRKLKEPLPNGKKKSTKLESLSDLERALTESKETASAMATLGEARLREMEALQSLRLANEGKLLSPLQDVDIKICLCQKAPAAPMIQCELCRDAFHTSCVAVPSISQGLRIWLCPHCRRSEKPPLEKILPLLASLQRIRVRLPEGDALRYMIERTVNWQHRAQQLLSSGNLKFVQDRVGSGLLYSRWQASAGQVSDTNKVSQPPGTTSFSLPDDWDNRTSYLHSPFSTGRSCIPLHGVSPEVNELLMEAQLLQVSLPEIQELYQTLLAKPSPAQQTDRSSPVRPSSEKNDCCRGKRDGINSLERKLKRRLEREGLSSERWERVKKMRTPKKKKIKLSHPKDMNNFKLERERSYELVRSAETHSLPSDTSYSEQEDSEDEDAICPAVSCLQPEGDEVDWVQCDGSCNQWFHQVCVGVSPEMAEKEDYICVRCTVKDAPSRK
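qHTS format, multiple compound concentrations. Buffer 50 mM HEPES pH 7.5/0.01% Tween-20; 200 nM KDM5BΔAP final; 10 min compound preincubation; substrate-mix levels 12.5 µM peptide, 25 µM α-KG, 0.25 mM NAD⁺; 30 min RT; ΔRFU.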
Large screens that a line does not name were inactive. The entries come from a sample that favours hits as a whole.

Cc1nc(-c2ccc(Cl)cc2)n(CC(=O)Nc2cccc(C(F)(F)F)c2)c(=O)c1CCO	none
Cc1cccc(NC(=O)N2CCC(CC(=O)NCc3ccccc3)C2)c1C (stereo not given)	none
COC(=O)CNC(=O)c1nc(-c2ccc(Cl)cc2Cl)c2ccccn12	KDM5B inhibitor 89µM
COc1ccc(Cl)cc1-n1c2c(cc(C#N)c1=O)C(=O)CC(C)(C)C2	none
Cc1cccc(NC(=O)CC2C(=O)OCCN2Cc2ccccc2)c1 (stereo not given)	none
O=C(NCc1ccccc1)c1ccc2nc(-c3ccccc3)c(-c3ccccc3)nc2c1	none
COC(=O)c1ccc(Cn2c(SCC(=O)NCc3ccccc3)nc3ccccc32)cc1	none
Cn1cc(CN2C[C@H](C(=O)Nc3ccc(F)cc3)C[C@@H]2c2cccc(C(F)(F)F)c2)cn1	none
COc1ccc(-c2noc([C@H](C)O)c2C(=O)NC2CCC2)cc1	none
Cc1ccccc1OCC(=O)N1CCc2c(nc3cc(-c4ccccc4Cl)[nH]n3c2=O)C1	none
COc1ccc(S(=O)(=O)N2CCCN(CC(=O)Nc3ccc(OC)cc3OC)CC2)cc1	none
CCOC(=O)c1ccc(NC(=O)CN2C(=O)NC3(CCOCC3)C2=O)cc1	none
COc1ccc(-n2cc(CN3CCC(O)CC3)c(-c3cccc(F)c3)n2)cc1	KDM5B inhibitor 28µM
O=C1CCN(C(=O)[C@@H]2CCCN2C(=O)Nc2ccccc2)CCCCCCN1	none
CC1(C(=O)NCc2cccnc2)CN(Cc2ccccc2)Cc2ccc(N3CCOCC3)nc21 (stereo not given)	KDM5B inhibitor 25.1µM
COCCC(=O)N[C@@H]1CN(c2ccncn2)C[C@H]1CN(C)C	none
C=CCN1C[C@@]2(C(=O)O)CN(c3nccc4ccccc34)C[C@H]2C1=O	KDM5B inhibitor 20µM
Clc1ccc(-c2csc(NC3CC3)n2)cc1	none
CC1=C[C@@H](CNC(=O)COCC(=O)O)[C@H](C(C)C)C[C@H]1Cc1nc2ccccc2[nH]1	none
Cn1c(SCC(=O)Nc2ccc(Br)cc2)nnc1-c1ccccc1F	none
O=C(NC1CC1)c1ccn2nccc2c1	none
CCNC(=O)CN(CC)Cc1nc2ccsc2c(=O)[nH]1	none
OCC1(CCOc2ccccc2)CCN(c2nnnn2-c2ccccc2)CC1	none
O=C(CC1CCCC1)N1CCCC(Cc2nc(C3CCOCC3)no2)C1 (stereo not given)	none
Cc1noc([C@@H]2CN(C(=O)c3nccc4ccccc34)C[C@H]2CO)n1	none
O=C1c2cnc(-c3cccc(C(F)(F)F)c3)nc2OCCN1Cc1ccccc1	none
CCN1CCN(CC(=O)NCc2ccc3[nH]c(-c4ccc(F)cc4)c(C)c3c2)CC1	KDM5B inhibitor 32µM
COC(=O)CC(NC(=O)N1CCc2c(nc(-c3ccccc3)[nH]c2=O)C1)c1ccccc1 (stereo not given)	none
COc1cccc(CNC(=O)Cn2ccn3nc4c(c3c2=O)CCCC4)c1	KDM5B inhibitor 25µM
O=C(/C=C/c1c(Cl)cccc1Cl)NCCCn1ccnc1	none
COc1ccc(CN2C[C@H](O)C[C@H]2c2nc(-c3ccncc3)no2)cc1	none
COCCNc1oc(-c2ccc(OC)cc2)nc1S(=O)(=O)c1ccc2c(c1)OCCO2	none
Cc1cc2c(cc1S(=O)(=O)N1CCC(C)CC1)OCC(=O)N2	none
O=C(c1cc(=O)c2ccccc2o1)N(Cc1cccs1)c1ccccn1	none
Cc1ncsc1CCNC(=O)c1ccc2nc(-c3ccccc3)cn2c1	KDM5B inhibitor 25.1µM
CN1C(=O)C(CC(=O)NCc2cccnc2)Sc2ncccc21 (stereo not given)	none
COc1ccc(-c2noc(CC3CCN(C(=O)Cc4ccsc4)CC3)n2)cc1	none
S=C(NCc1ccccc1)Nc1ccc(Sc2ccc(Br)cc2)cc1	none
Cc1nc(NCc2ccc3c(c2)OCO3)c2c3c(sc2n1)CCC3	none
CCCn1nc(C)cc1CN(C)c1ccc(NS(=O)(=O)CC)cc1C(=O)O	none
O=C(O)c1cccc(CN2CC(COc3ccccc3)C3(C2)CN(c2ccccc2)C3)c1 (stereo not given)	none
COc1ccc(N2CCC(NC(=O)c3ccc4nc[nH]c4c3)C2=O)cc1 (stereo not given)	none
O=C(NCc1cccnc1)c1cccc2ccccc12	none
O=C(Nc1ccc(Cl)nc1)c1cccn2nccc12	KDM5B inhibitor 35.5µM
CC(Sc1nc(C(F)(F)F)nc2ccccc12)C(=O)N1c2ccccc2CC1C (stereo not given)	none
CC(C)(Oc1nn(CCN2CCOCC2)c2ccccc12)C(=O)NCCc1ccccc1	none
Cc1ccc(-c2cn3c(n2)CO[C@@H](CNC(=O)CCC(=O)O)C3)cc1	none
CC(=O)c1cc(C(=O)N2CCc3c(nc[nH]c3=O)C2)c(=O)[nH]c1C	none
COc1ccc(C(=O)N2CCC(n3cc(-c4nc(-c5ccccc5)no4)nn3)CC2)cc1	none
O=C1CC(c2ccccc2)NCCCCCN1 (stereo not given)	none
Cc1ccc(S(=O)(=O)N2CCN(C(=O)[C@H](Cc3ccccc3)NC(=O)c3ccco3)CC2)cc1C	none
COc1ccccc1C(=O)N[C@@H]1CN(c2ccccn2)C[C@H]1CN(C)C	KDM5B inhibitor 28µM
CC(C)n1cc(-c2cc(C(=O)N3CCC(C)(C)C3)c3ccc(F)cc3n2)cn1	KDM5B inhibitor 32µM
CC(C)OCCCNC(=O)c1cc(-c2ccccc2)nc2ccccc12	none
CN1CCN(c2cc(=O)c3ccnc(-c4ccc([S+](C)(=O)[O-])cc4)c3o2)CC1	KDM5B inhibitor 31.6µM
N#Cc1cccc(N2CCC3(CCC(=O)N(CC4CCCO4)C3)CC2)n1 (stereo not given)	KDM5B inhibitor 25µM
CCCCN(C)C(=O)c1cccc2c1CCN2C(=O)Nc1ccc(OC)cc1	none
CCc1noc(-c2cn(C3CCN(C(=O)c4cc(F)ccc4F)CC3)nn2)n1	none
CCS(=O)(=O)N1CC(=O)N(c2ccc(Cl)cc2C)C(C)(C(=O)NC2CCCCC2)C1 (stereo not given)	none
O=C([C@@H]1C[C@H](F)CN1C(=O)NCc1cccc(F)c1)N1CCCCC1	none
O=C(N/N=C/C(Br)=C/c1ccccc1)c1cnccn1	none
CN1CCc2[nH]cnc2C12CCN(C(=O)CC1NC(=O)c3ccccc31)CC2 (stereo not given)	none
Cn1ccnc1-c1cn(CC2(c3ccccc3F)CCCC2)nn1	none
Cn1ccnc1CN1C[C@H]2CN(C(=O)C3CC3)CCN2C1=O	none
CCCCOc1ccc(-c2nc(C3CC(=O)N(c4ccc(F)cc4)C3)no2)cc1 (stereo not given)	KDM5B inhibitor 32µM
CC(C)(C)CC(=O)Nc1nnc(SCC(=O)NC2CCCC2)s1	none
Fc1ccc(/C=N/Nc2ccc(F)cc2)cc1	none
COc1ccc(OC)c(NC(=O)CSc2c3c(nc4cc(Cl)ccc24)CCCC3)c1	none
COc1ccc2[nH]c(C(=O)NCC(=O)N3CCCCCNC(=O)CC3c3ccccc3)cc2c1 (stereo not given)	KDM5B inhibitor 28µM
c1ccc(OCC2CN(Cc3ccncc3)CC23CN(c2ccccc2)C3)cc1 (stereo not given)	KDM5B inhibitor 32µM
OCCC1CN(CCOc2ccc(F)cc2)CCN1CC1CCCCC1 (stereo not given)	none
Cc1ccc(NC(=O)CN(C)S(=O)(=O)c2cnc[nH]2)cc1	none
CCc1ccccc1NC(=O)c1cc2c(s1)CN(C(C)C)C2	KDM5B inhibitor 7.1µM
CCOc1ccc(CNS(=O)(=O)c2ccc(-c3coc(C)n3)cc2)cc1	none
O=C(c1cc(-c2ccc(Cl)cc2Cl)c2nncn2n1)N1CCOCC1	KDM5B inhibitor 79.4µM
CC(C)N1CCCC2(CCN(C(=O)c3cc(C#N)cn3C)C2)C1=O (stereo not given)	none
Cc1ccc(COc2ccc(CNC3CC3)cc2)cc1	none
CCCCCCn1c(NCCOC)nc2c1c(=O)[nH]c(=O)n2C	none
